Assay results taken from PubChem BioAssay AID1956 (SRMLSC, 2009).
About 10 (0.005%) of roughly 220,000 compounds were called active. No stated cut-off is given here; in the data, active means maximum fold increase above about 1.5; inconclusive means no clear call, values can overlap the other calls; inactive means below that; tested in PC3 cells. A selection follows.

assay: enhancers of HSV replication in host cells, fold increase, host cell viability (AID 1956); conditions: HSV replication augmentation in cells; fold increase: measured here: primary screen fold increase 10 uM, at 10 µM, stronger effect = higher value; maximum fold increase: at 0.098 µM, stronger effect = higher value; viability: measured here: host cell viability series, at 25 µM, stronger effect = lower value

Compound	fold increase	outcome
COc1ccc(C#Cc2c(-c3ccc(OC)cc3)oc3ccc(-c4ccc5c(c4)OCO5)cc23)cc1	0.99	inactive
Cc1nc(-c2ccccc2)sc1C1(C)CC(c2cccnc2)=NO1 (stereo not given)	0.85	inactive
COC(=O)c1sccc1NN1C(=O)c2ccccc2C1=O	1.18	inactive
COCCN1C2=C(COC(C)(C)C2)C(=S)NC1c1ccccc1 (stereo not given)	0.95	inactive
O=C1N[C@@H](Cc2ccccc2)C(=O)N2[C@@H]3N(S(=O)(=O)c4ccc(F)cc4)c4ccccc4[C@]3(Br)C[C@@H]12	0.86	inactive
CCOC(=O)C[C@H]1c2ccc(C(F)(F)F)cc2S(=O)(=O)N1c1ccccc1	0.88	inactive
Cc1ccc(S(=O)(=O)N(C)C)cc1NC(=O)c1n[nH]c(=O)c2ccccc12	0.73	inactive
O=C(NCc1ccccc1)c1ccc(S(=O)(=O)Nc2cccc(C(F)(F)F)c2)cc1	0.83	inactive
O=C1CC(Cc2ccc(Cl)cc2)C(=O)N1c1cc(Cl)ccn1 (stereo not given)	1.23	inactive
O=C(O)C(F)(F)C(NCc1ccccc1)c1ccccc1 (stereo not given)	0.84	inactive
CCN(CC)CCNCC(=O)Nc1ccc(Oc2ccccc2)cc1	0.94	inactive
NS(=O)(=O)c1ccc(NC2=CC(c3ccc(F)cc3)N(c3ccc(S(N)(=O)=O)cc3)C2=O)cc1 (stereo not given)	1.05	inactive
CC(C)(C)c1ccc(/C=C2\Oc3c(ccc(O)c3CN3CCN(CCO)CC3)C2=O)cc1	1.25	inactive
COc1ccc(CNC(=O)C2CC(c3ccc(C(F)(F)F)cc3)=NO2)cc1 (stereo not given)	0.93	inactive
CCN(CC)c1ccc(NC(=O)C2CCC(CNc3c(N4CCCC4)c(=O)c3=O)CC2)c(C)c1 (stereo not given)	1	inactive
COc1ccc(CCN2C(=O)N(c3ccc(OC)cc3)C(=O)C2CC(=O)Nc2ccc(OC)cc2)cc1 (stereo not given)	0.88	inactive
COC(=O)c1ccc(C(NC(=O)OCc2ccccc2)/C(F)=C/[C@@H](C)C(=O)O)cc1 (stereo not given in full)	0.86	inactive
COC(=O)c1c(C)cc(O)c(C)c1O	0.79	inactive
O=C1CC2(CCCC2)Oc2ccc(Cl)cc21	0.69	inactive
CC(C)Oc1ccc(CCC(=O)NNC(=S)NCc2ccccc2)cc1	1.13	inactive
CC(=O)N[C@H]1[C@H]([C@H](O)[C@H](O)CO)OC(C(=O)O)=C[C@@H]1O	0.87	inactive
CC(CO)(CO)NC(=O)c1ccc(=O)[nH]n1	0.94	inactive
COC(C[C@@H](O)C[C@H](O)[C@H](C)OCc1ccccc1)OC	0.91	inactive
COC(C[C@@H]1O[C@@H]1C(=O)[C@@H](C)OCc1ccccc1)OC	0.81	inactive
COc1ccc(NC(=O)CSc2ncnc3[nH]ncc23)cc1	1.02	inactive
CCOC(=O)c1ccc(NC(=O)c2c(NCc3ccccc3)[nH]c(=O)[nH]c2=O)cc1	0.87	inactive
O=C(NC(=O)N1CCSCC1)c1c(Cl)cccc1Cl	1	inactive
CNC(C)C#Cc1ccc2sc3cc(OC)c(OC)cc3c(=O)c2c1 (stereo not given)	0.67	inactive

Compound	fold increase	outcome
O=C(O)/C=C/c1ccc2c(c1)OCCO2	0.95	inactive
C[C@H](NC(=O)c1nc[nH]c1C(=O)N[C@@H](C)C(=O)OC(C)(C)C)C(=O)OC(C)(C)C	0.88	inactive
CNC(=S)NNC(=O)c1ccc(N(C)C)cc1	1.02	inactive
COc1ccc(CNC(=O)[C@@H]2CC=C[C@@H]3CCN(C4CC4)C(=O)[C@@H]32)cc1	0.88	inactive
CN=C1C=C/C(=N/N=c2\ccn(O)cc2C)C=C1C	1.05	inactive
Cc1ccccc1Nc1c(-c2ccccc2)nc2ncccn12	1.06	inactive
O=C1CCCC(O)=C1N=Nc1ccc(S(=O)(=O)N2CCOCC2)cc1	0.97	inactive
COC(C[C@@H]1O[C@@H]1C(=O)[C@H](C)OCc1ccccc1)OC	0.81	inactive
O=c1[nH]c(CSc2ccccc2)nc2c1oc1ccccc12	1.16	inactive
CCOC(=O)C1=NN(c2ccc(Cl)cc2)/C(=C/C2=NCCc3cc(OC)c(OC)cc32)S1	1.18	inactive
CCn1c2ccccc2c2cc(NC(=O)Nc3ccc([N+](=O)[O-])cc3C)ccc21	0.73	inactive
Cc1ccc(NC(=O)c2nc[nH]c2C(=O)N[C@@H](CCCCNC(=O)OC(C)(C)C)C(=O)OC(C)(C)C)cc1	0.74	inactive
C/C=C/C(=O)Nc1ccc(N2CCN(c3ccc(C(F)(F)F)cn3)CC2)nc1	0.88	inactive
CCC(=O)Nc1cccc(C2=NOC3(C2)C[C@@H](C(N)=O)N(C(=O)c2cc([N+](=O)[O-])cc([N+](=O)[O-])c2C)C3)c1 (stereo not given in full)	1.3	inactive
CCCC[C@@H]1CN=C(N)N1CCCC	1.05	inactive
COC(C/C=C/C(=O)[C@@H](C)OCc1ccccc1)OC	0.77	inactive
Cn1ccnc1-c1nnn(-c2ccc(F)cc2)n1	1.06	inactive
CCOC(=O)c1cccc(NC(=O)c2ccc(F)cc2F)c1	0.77	inactive
O=C(N/N=C/c1ccccn1)c1cccnc1	1.05	inactive
COC(=O)C1=C[C@@H](C(=O)OC)[C@@H]2C3=C(C(=O)[C@]2(C)NC(=O)c2ccccc2)[C@H](C)n2c(=O)n(C)c(=O)n2[C@@H]3C1	0.77	inactive
C#CCOCCOCCOCCNc1nc(N2CCN(C(=O)C([C@@H](C)CC)n3cc(C(N)COC(=O)C(F)(F)F)nn3)CC2)nc(N2CCN(C(=O)[C@H](CCCCN)n3cc(C(N)CC(C)C)nn3)CC2)n1 (stereo not given in full)	0.79	inactive
C=C(C)COc1ccc(-c2nc(N)ncc2-c2ccccc2OC)c(O)c1	0.94	inactive
COCCN(C(=S)Nc1cccc(Cl)c1C)C(C)c1ccco1 (stereo not given)	1.01	inactive
Cc1cccc(Nc2nc(NCCO)nc(N3CCCC3)n2)c1	0.73	inactive
Cc1nnc(Nc2ccccc2F)s1	0.86	inactive
CC1(C)C2CC[C@]3(C)C(CC=C4[C@@H]5C[C@@](C)(CO)CC[C@]5(C(=O)O)CC[C@]43C)[C@@]2(C)CC[C@@H]1O (stereo not given in full)	1.01	inactive
C=C(C)CNC(=S)Nc1ccc(S(=O)(=O)Nc2cnc3ccccc3n2)cc1	0.94	inactive
